LYP inh 2 – LYP (human) phosphatase inhibition | AID 640 | recombinant LYP catalytic domain, DiFMUP fluorescence | hit rate 0.21% among 96,000 | Q9Y2R2 | inhibition, % at 2 µM;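 active = inhibition at 2 µM at or above a set limit, the screen mean plus 3 SD, cut at about 24% in these data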;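 note: 0% = DMSO with enzyme and 100% = enzyme fully blocked by orthovanadate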
MT1-MMP txn act – activates MT1-MMP transcription | HT1080 MT1-MMP promoter luciferase reporter, luminescence, overnight; hits give high values | activation factor at 10 µM | hit rate 0.16% among 86,000 | AID 750;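 active = activation factor of at least 2 for MT1-MMP transcription at 10 µM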
sEH act – increases human soluble epoxide hydrolase activity | P34913 | purified human sEH enzymatic activity, activator screen | activation, % at 2 µM | hit rate 0.04% among 91,000 | AID 717; in the data active = activation above about 37%
LYP act – activators of human LYP (PTPN22) phosphatase; recombinant LYP, DiFMUP fluorescence; 0 = plate median, 100 = signal doubled; Q9Y2R2; activation, % at 2 µM; hit rate 0.11% among 96,000;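 active = activation at 2 µM above a set limit, the mean plus 5 SD, cut at about 37% in these data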
E coli RNAP – inhibitors of Escherichia coli RNA polymerase; P0A8V2; E. coli RNA polymerase, fluorescence transcription assay; inhibition, %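 (tested at 10 µM)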; hit rate 0.2% among 62,000; AID 559; in the data active = inhibition above about 20%;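 note: 0% = enzyme without compound and 100% = no enzyme blank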
Target sequence (P0A8V2 whole entry, looked up): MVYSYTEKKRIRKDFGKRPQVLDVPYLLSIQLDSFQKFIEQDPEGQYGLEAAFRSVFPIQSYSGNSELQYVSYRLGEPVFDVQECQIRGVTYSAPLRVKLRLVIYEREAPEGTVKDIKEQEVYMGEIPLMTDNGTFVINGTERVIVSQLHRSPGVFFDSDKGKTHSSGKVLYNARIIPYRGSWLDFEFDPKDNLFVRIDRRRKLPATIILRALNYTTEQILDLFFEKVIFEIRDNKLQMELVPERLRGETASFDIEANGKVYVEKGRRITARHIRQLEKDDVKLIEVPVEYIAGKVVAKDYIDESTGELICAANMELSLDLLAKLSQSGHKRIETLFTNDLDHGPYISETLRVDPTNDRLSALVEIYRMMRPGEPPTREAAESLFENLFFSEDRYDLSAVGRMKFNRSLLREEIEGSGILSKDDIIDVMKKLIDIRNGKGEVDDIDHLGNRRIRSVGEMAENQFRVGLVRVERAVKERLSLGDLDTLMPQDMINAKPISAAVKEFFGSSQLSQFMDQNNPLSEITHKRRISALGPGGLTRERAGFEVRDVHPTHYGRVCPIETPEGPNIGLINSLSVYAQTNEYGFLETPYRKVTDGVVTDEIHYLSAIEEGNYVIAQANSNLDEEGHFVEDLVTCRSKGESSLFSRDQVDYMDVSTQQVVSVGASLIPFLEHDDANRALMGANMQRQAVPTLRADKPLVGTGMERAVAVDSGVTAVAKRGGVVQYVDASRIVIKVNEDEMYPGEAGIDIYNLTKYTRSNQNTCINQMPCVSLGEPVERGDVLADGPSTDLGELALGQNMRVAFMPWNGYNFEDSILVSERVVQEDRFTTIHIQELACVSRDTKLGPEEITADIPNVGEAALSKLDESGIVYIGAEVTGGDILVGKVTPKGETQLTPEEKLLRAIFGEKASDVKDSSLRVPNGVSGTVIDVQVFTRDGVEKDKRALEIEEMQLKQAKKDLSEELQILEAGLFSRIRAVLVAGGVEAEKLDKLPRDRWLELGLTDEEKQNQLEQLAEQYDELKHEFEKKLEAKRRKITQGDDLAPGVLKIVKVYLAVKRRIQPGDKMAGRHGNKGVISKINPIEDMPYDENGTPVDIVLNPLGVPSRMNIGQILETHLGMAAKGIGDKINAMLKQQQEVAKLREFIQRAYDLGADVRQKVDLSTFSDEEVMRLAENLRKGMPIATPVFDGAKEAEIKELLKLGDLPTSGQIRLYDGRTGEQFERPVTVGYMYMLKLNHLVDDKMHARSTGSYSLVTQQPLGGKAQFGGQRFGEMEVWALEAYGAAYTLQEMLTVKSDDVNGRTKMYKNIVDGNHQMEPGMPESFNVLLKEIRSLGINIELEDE
sEH inhibitor – soluble epoxide hydrolase (human) inhibition; P34913; recombinant human sEH enzymatic activity assay; inhibition, % at 2 µM; hit rate 0.34% among 91,000; AID 707; in the data active = inhibition above about 80%
* = called active by the depositor; / = no result given. Rows were chosen to be rich in hits. Some 0.64% of all compounds tested hit in one or more screens of this group.

SMILES | LYP inh 2 | MT1-MMP txn act | sEH act | LYP act | E coli RNAP | sEH inhibitor
CCNS(=O)(=O)c1ccc(NS(=O)(=O)c2cc(C)ccc2C)cc1 | -2.7 | 1.1 | 13.6 | 2.9 | 15.5 | -9.6
CC1CN(C2CCN(S(=O)(=O)c3ccccc3)CC2)CC(C)O1 (configuration not stated) | 0.7 | 1.1 | -2.0 | -2.1 | 21.7* | 3.4
CCCOc1cccc(/C=N/NC(=O)c2csc(C)c2C)c1 | -0.7 | / | -86.2 | -0.7 | / | 86.4*
Cc1c(C)c2c(C)[nH]nc2oc1=O | -1.1 | 2.3* | -2.1 | -1.0 | 5.0 | 1.6
Cc1cc(C)nc(N/N=C/C(Cl)=C/c2ccccc2)n1 | 5.7 | / | 2.1 | -4.1 | / | 0.0
CC1(C)CC(=O)c2cnc(N)nc2C1 | -7.2 | 2.4* | 19.5 | 8.7 | / | -17.6
O=C(Nc1cccc(Cl)c1)C1CCCN(S(=O)(=O)c2cnc[nH]2)C1 (configuration not stated) | 0.3 | 1 | / | -3.2 | 4.2 | /
CC1CCCC(NC(=O)Cc2ccc(Br)cc2)C1C (configuration not stated) | 11.1 | 1 | -51.8 | -9.7 | / | 53.0
Cc1ccc(S(=O)(=O)/N=C2/C=C(C3C(=O)CC(C)(C)CC3=O)C(=O)c3ccccc32)cc1 | -7.8 | 2.1* | -13.0 | 9.3 | / | 11.0
C=CCn1c(SCC(=O)Nc2ncc(Cc3ccc(Br)cc3)s2)nnc1-c1ccncc1 | 5.8 | / | -6.5 | -2.4 | / | 9.0
O=C(Nc1nnc(C23CC4CC(CC(C4)C2)C3)s1)c1ccco1 | 5.8 | 2* | -12.8 | -6.7 | / | 17.0
CCOC(=O)C1=C(c2ccccc2)OC(N)=C(C#N)C1C(C)C (configuration not stated) | -0.2 | 1.2 | 8.3 | 0.8 | 39.7* | -5.2
CC1=Nn2c(nnc2-c2cc(-c3ccccc3)n[nH]2)SC1 | 2.7 | 1.1 | 5.9 | 0.0 | -2.7 | -3.0
Cc1ccc(C(=O)NNC(=O)CSc2nnc3c(n2)[nH]c2ccc(F)cc23)cc1 | 29.6* | / | -5.1 | -27.5 | / | 4.0
CCOC(=O)C1=C(COc2ccccc2)NC(=O)NC1c1cccc([N+](=O)[O-])c1 (configuration not stated) | / | 1 | / | / | / | /
CC(NC(=O)c1ccccc1NC(=O)CSc1nnnn1C)c1ccccc1 (configuration not stated) | 7.2 | / | 9.2 | -4.4 | / | -6.0
COC(=O)c1cccc(C23CC4(C2)[C@H](CN(CC2CCCCC2)[C@@H]4c2ccccc2)C3c2ccc(Cl)nc2)c1 (some centres not stated) | / | 1 | / | / | / | /
Clc1ccccc1-c1nnc2sc(-c3ccccn3)nn12 | -26.2 | 1 | 37.7* | 30.6 | 7.5 | -35.5
CCC/C=C(\CCC)C(NC(=O)c1cccs1)c1ccc(C(F)(F)F)cc1 (configuration not stated) | / | 1.1 | / | / | / | /
COC(=O)c1ccc(NC(=O)c2cc3sccc3n2C)cc1 | -11.7 | 1.2 | 0.3 | 13.3 | / | 1.3
COCCNC(=O)[C@@]1(Cc2ccccc2)C=C[C@@H](C)N1C(=O)OC | / | 1 | / | / | / | /
O=C(Nc1ccon1)c1cc(-c2ccccc2)nc2ccccc12 | -10.2 | 1.1 | -8.6 | 13.1 | 20.7* | 8.9
Cc1nc(NC(=O)CC(C)C)sc1-c1csc(Nc2ccc(Cl)cc2)n1 | 50.6* | / | -17.2 | -49.0 | / | 21.9
CC1CCc2c(sc(NC(=O)c3ccc(Cn4cc([N+](=O)[O-])cn4)o3)c2C#N)C1 (configuration not stated) | 25.4* | 1.2 | -10.8 | -22.2 | / | 9.8
Cc1ccc(NC(=O)NCCc2ccc(S(N)(=O)=O)cc2)cc1 | -5.8 | 1 | / | 3.2 | 8.3 | /
SMILES | LYP inh 2 | MT1-MMP txn act | sEH act | LYP act | E coli RNAP | sEH inhibitor
CCCC1(C(=O)OC)C=C2C(=C(c3ccccc3)C(=O)C2C)CN1 (configuration not stated) | / | 1.2 | / | / | / | /
Cc1oc(-c2ccccc2F)nc1CN1CCC(C(=O)NCCC2=CCCCC2)CC1 | -0.1 | 1.4 | -89.3 | -2.1 | 1.0 | 89.3*
CC1CCCC(NC(=O)Nc2cccs2)C1C (configuration not stated) | -25.9 | 1.1 | -80.7 | 27.3 | / | 80.5*
COC(=O)N1CC=CC1(C)C(=O)NCCN1CCOCC1 (configuration not stated) | / | 1 | / | / | / | /
O=C(c1ccccc1)N1CCC(O)(c2ccc3c(c2)OCO3)CC1 | -3.6 | 1.2 | -31.8 | 4.2 | / | 33.4
Cc1scc(C(=O)N/N=C/c2ccco2)c1C | 10.8 | 1.8 | -29.1 | -13.5 | / | 27.3
Cc1ccccc1-c1nc2ccccc2[nH]1 | -0.7 | 2* | -6.6 | 0.3 | / | 11.4
C=CCNC(=S)NNC(=O)c1cccn(Cc2cccc(Cl)c2)c1=O | 56.0* | / | 4.4 | -54.9 | / | -7.0
Cc1nn(C)cc1/C=C/C(=O)c1ccccc1 | -14.6 | / | 5.1 | 18.1 | / | -3.1
COc1ccc(C(=O)n2nc(-c3ccco3)nc2N)cc1 | 8.9 | 1.1 | -6.3 | -9.9 | / | 10.8
COCc1cc(C)nc(Nc2ccccc2C)c1C#N | 26.0* | 1.2 | -8.7 | -26.5 | -0.5 | 13.6
c1ccc(-c2noc(-c3cccc4ccccc34)n2)cc1 | -6.2 | 2* | / | 5.9 | 4.6 | /
COC(=O)[C@H](Cc1ccccc1)NC(=O)NCCC1=CCCCC1 | 3.1 | 1.2 | -43.9 | -1.7 | / | 42.6
O=C(Nc1ccc2oc(-c3ccc4ccccc4c3)nc2c1)c1ccc2c(c1)OCCO2 | 31.1* | / | -27.8 | -29.3 | / | 28.6
N#Cc1nc(COc2ccccc2F)oc1N1CCCCCC1 | 4.6 | 2.2* | 8.4 | -5.3 | 9.8 | -5.6
CC(=O)NC1CC2CCCC(C1)N2C(=O)Nc1ccc(Cl)c(C(F)(F)F)c1 (configuration not stated) | 2.9 | 1 | -87.5 | -5.8 | 3.9 | 87.4*
COc1ccc(-c2cc(-c3cc(OC)ccc3O)[nH]n2)cc1 | -38.0 | 1.9 | 2.5 | 32.7 | / | -5.6
O=C(NCC#CC(CCc1ccccc1)OCc1ccccc1)c1ccccc1 (configuration not stated) | / | 1.1 | / | / | / | /
O=C(NCc1ccco1)c1ccc2nc3sc4c(c3c(=O)n2c1)CCCC4 | 24.8* | 1.5 | 3.2 | -26.5 | -4.4 | -5.7
CCC1=C2CC[C@H]3C(=O)N(CC(=O)OC)C(=O)[C@H]3[C@H]2[C@@]2(C)C(=O)N(Cc3ccccc3)C(=O)N2C1=O | / | 1.2 | / | / | / | /
COC(=O)c1sccc1-n1cccc1C(=O)N1CCOCC1 | 59.8* | / | 10.7 | -58.6 | / | -12.0

Bioassay records: PubChem, several laboratories
